Source: PubChem (National Center for Advancing Translational Sciences (NCATS))
Rows were chosen to be rich in hits. Some 21% of all compounds tested hit in one or more screens of this group.
NS1 function inh: inhibitors of influenza NS1 protein function; Potency, µM (doses to about 46.1 µM), for the others: at the highest dose activity, positive = more growth; 0.4% of 270,000 active; AID 2326; calls by dose curve; note: potency is the fitted concentration of half-maximal effect; actives are rising curves; nearly all actives have a fitted effect of over 50% in size
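Read-out: OD600 growth recovery of NS1-expressing budding yeast. Cells grown overnight at 30C in -URA glucose medium, washed, resuspended and diluted 1:100 in 2% galactose assay medium, pH 6.0. Same strain lacking NS1 served as positive control.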
CHX counter: affects cycloheximide protein synthesis inhibition readout, counter-screen. max response, %. 12% of 300,000 active. cell reporter, cycloheximide protein synthesis inhibition counterscreen. AID 2314; in the data active = max response mostly above about 13%, no sharp cut-off; inactive = mostly below about 14%; note: read at 38.3 µM for the half of the compounds with a filed dose; 0% is about no effect
Shiga toxin inh: inhibitors of Shiga toxin in Vero cells. Vero cells, Shiga toxin protein synthesis inhibition reporter. inhibition, % at 38.7 µM. 9.2% of 290,000 active. AID 2315; in the data active = inhibition mostly above about 28%, no sharp cut-off; inactive = mostly below about 43%; note: 0% is about no effect
Pf growth 96h: P. falciparum growth inhibition at 96 hours | P. falciparum luciferase reporter growth, 96 h | Potency, µM (doses to about 28.7 µM), without a hit: at the highest dose activity change, negative = inhibition, hits mostly inhibitors | 6.9% of 320,000 active; note: potency is the fitted concentration of half-maximal effect; % is set by controls: 0 for no effect and ±100 for the full control effect
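Compounds incubated with erythrocytes infected by luciferase-expressing P. falciparum (2% hematocrit, 0.05% parasitemia final) for 96 hours, 37 C in 5% CO2. Growth inhibition scored as decreased luciferase luminescence.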
SARS PLP yeast: inhibitors of SARS-CoV papain-like protease in yeast. S. cerevisiae expressing SARS-CoV PLpro, growth rescue. Potency, µM (series often up to 32.9 µM), for inactives: at the highest dose activity, positive = growth rescue, most hits filed as activators. 0.19% of 330,000 active; calls by dose curve; note: potency is the fitted concentration of half-maximal effect; 0% is about no effect; nearly all actives have a fitted effect of over 55% in size
Pf growth 48h: inhibits P. falciparum growth in the first generation, 48 h; Potency, µM (series often up to 28.7 µM), for the others: top-dose activity change, negative = inhibition, most hits filed as inhibitors; 5.9% of 310,000 active; P. falciparum luciferase growth in erythrocytes, 48 h; AID 504832; note: potency is the fitted concentration of half-maximal effect; % is set by controls: 0 for no effect and ±100 for the full control effect
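In quantitative HTS format, infected erythrocytes bearing luciferase-reporter parasites were treated for a single generation at 37 C. Luminescence after adding detection reagent served as the growth measure.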
Starred values were filed as active, the others as inactive; i = inactive; ? = inconclusive; / = no result given. Unless noted, calls come from the whole dose curve; as a rule, active = well fitted inhibition curve with a large enough effect; inconclusive = small, poorly fitted or top-dose-only effect, or another doubt; inactive = no such curve, though single readings can be large or run the other way.

SMILES | NS1 function inh | CHX counter | Shiga toxin inh | Pf growth 96h | SARS PLP yeast | Pf growth 48h
COc1ccc(C23CC4CC(CC(C4)C2)C3)cc1C(=O)NCCN(C)C | 4% | 1 | -4 | 12µM* | -4% | ?
S=C(N/N=C/c1ccc(Cl)cc1)N1CCOCC1 | -43% | 41* | 97* | 47% | -23% | 54%
Cn1c(=O)c2c(nc(NCCNC(=O)c3ccco3)n2Cc2ccc(Cl)cc2Cl)n(C)c1=O | 2% | -3 | 34 | 18% | -9% | ?
Cc1ccccc1CNC(=O)CN(c1cccc([N+](=O)[O-])c1)S(C)(=O)=O | 0% | 1 | -3 | -37% | 4% | -3%
CCn1cnc2cc(NCc3ccc(N(C)C)cc3)ccc21 | / | 52* | 154* | 5% | 1% | 96%
CCCN1CCC(N2CCCC(C(=O)O)C2)CC1 (stereo unspecified) | / | -4 | 7 | 27% | -6% | 10%
CC1CC(=O)N(CC(=O)NCc2ccccc2)c2ccccc2S1(=O)=O (stereo unspecified) | 1% | -1 | -9 | -10% | / | 6%
O=C(NCc1cccnc1)c1c(O)c2cccc3c2n(c1=O)CCC3 | -42% | 1 | -21 | 15% | 0% | ?
CC(=O)/C(N=Nc1ccc2c(c1)OCCO2)=C(\C)O | / | 82* | 136* | i | -3% | i
O=C(NCc1cccc(C(F)(F)F)c1)N1CCN(S(=O)(=O)c2ccccc2F)CC1 | -4% | -3 | 2 | -10% | 2% | -12%
CC(C)=CC(=O)Nc1ccc(Br)cc1 | -42% | 58* | 74* | -6% | -10% | 150%
COc1ccc(-c2noc(N3CCC(C(=O)N(C)c4ccccc4)CC3)n2)cc1 | -54% | 8.2* | 13 | 1% | 8% | ?
Cn1c(N)c(C(=O)COC(=O)CNS(=O)(=O)c2cccc(Cl)c2)c(=O)n(C)c1=O | -1% | -3 | -3 | 2% | -9% | 50%
Cc1ccc(S(=O)(=O)N/N=C\c2ccc3c(c2)OCO3)c(C)c1 | -31% | 7 | -2 | -17% | -8% | 27%
C[C@H](CO)N1C[C@H](C)[C@@H](CN(C)S(=O)(=O)c2ccc(F)cc2)Oc2c(NS(=O)(=O)c3ccccc3)cccc2C1=O | / | / | / | / | 1% | /
Cc1cc(C)n2c(SCCC(C)C)nnc2n1 | ? | 19* | 89 | ? | -7% | 31%
Cc1ccc2nc(SCC(=O)N3CCOCC3)[nH]c2c1 | 6% | 38* | 56* | 216% | 10% | /
Cc1ccc(S(=O)(=O)Nc2cccc(C(=O)NCc3ccccn3)c2)cc1F | / | / | / | -1% | 11% | 10%
CCOC(=O)C1CCN(C(=O)COC(=O)c2ccccc2C(=O)c2ccc(Cl)cc2)CC1 | / | / | / | 20% | 4% | ?
COc1cc(C(=O)NCCN2CCN(C(=O)c3cc(OC)c(OC)c(OC)c3)CC2)cc(OC)c1OC | -20% | -3 | 2 | -10% | 6% | 40%
COc1ccc(-c2c3c(=O)n(C)c(=O)n(C)c3cn2-c2ccccc2O)cc1 | -6% | 10 | 13 | ? | -1% | ?
COc1ccc(NC(=O)Nc2ccccc2SC)cc1OC | 6% | 20* | 48* | ? | 0% | 87%
CCOC(=O)CN(C(=O)CSc1nnc(CNc2ccc(C)cc2C)n1CC)c1ccccc1 | -8% | 6 | -11 | 9.3µM* | 3% | ?
O=C(Nc1ccccc1)Nc1cccc(NC(=O)Nc2ccccc2)c1F | 4% | 18* | 47 | 70% | -3% | 75%
Cn1cc(C(=O)c2cccc(Cl)c2)cc1/C=N\O | / | 33* | 39 | 28% | 0% | 77%
SMILES | NS1 function inh | CHX counter | Shiga toxin inh | Pf growth 96h | SARS PLP yeast | Pf growth 48h
COc1ccccc1-c1cnn2c(NCCc3ccccc3)cc(C)nc12 | -8% | 34* | 75* | 46% | -2% | 38%
O=C(NNC(=O)c1ccc2c(=O)n3c(nc2c1)CCC3)c1cccc(Cl)c1 | / | / | / | 4% | / | 21%
COC(=O)C1=C(C)N(Cc2ccc(C)cc2)C(=O)/C1=C\c1cc(OC)c(OC)c(OC)c1 | 23% | -2 | -8 | 34% | -4% | 10µM*
NC(=O)c1cccc(C[C@H](C(=O)O)N2C(=O)c3ccc(C(=O)O)cc3C2=O)c1 | / | 8 | -3 | 20% | 2% | ?
COc1ccc(O[C@H]2C=C[C@@H](c3ccccc3)O[C@@H]2COC(=O)CC/C(C)=N/OC[C@@H](O)COCc2ccco2)cc1 | -64% | 7 | 18 | ? | 5% | ?
Cc1ccc(CN2CCN(Cc3ccc4cccc(F)c4n3)CC2CCO)cc1 (stereo unspecified) | 4% | -2 | -4 | 65% | 3% | 18%
CCCN1C=CC(=CC=C(C#N)C#N)C=C1 | 8% | 22 | 22 | -26% | 2% | 172%
CCC(=O)NC(c1ccc(OC)cc1)c1cc(Cl)c2cccnc2c1O (stereo unspecified) | -1% | -3 | -8 | 288% | -1% | 4%
CC(C)N=C(NS(=O)(=O)c1ccccc1)C(Cl)(Cl)Cl | -32% | 19* | 38* | ? | -29% | ?
COc1ccc(CCN2CC(C(=O)NCc3ccc(F)cc3)CC2=O)cc1OC (stereo unspecified) | 2% | 2 | -6 | 7% | 1% | 6%
CCNC(=S)N/N=C/c1cn(Cc2ccc(F)cc2)c2ccccc12 | 27% | 0 | -13 | ? | ? | ?
Cc1ccccc1C1NC(c2ccccc2C)C([N+](=O)[O-])C(C)(C)C1[N+](=O)[O-] (stereo unspecified) | 5% | 1 | 3 | ? | 0% | ?
O=C(Nc1ccccc1Cl)C1CCCN(c2ncnc3c2nc2n3CCCCC2)C1 (stereo unspecified) | -39% | -2 | -4 | 6.6µM* | 0% | ?
CC(C)CCNC(=O)C1(O)c2ccccc2NC(=O)N1c1ccc(Cl)cc1 (stereo unspecified) | -8% | 10* | 6 | 55% | -1% | 6%
Cc1cc(C)n(-c2c(C)[nH]c3ccccc23)n1 | / | 4 | -6 | 9.3µM* | 0% | ?
O=C(NC1CCCCNC1=O)c1ccccc1 (stereo unspecified) | 1% | 0 | 22 | 21% | -3% | -1%
O=C(CCCc1c[nH]c2ccccc12)N1CCOCC1 | 8% | 19* | 32 | -12% | 5% | 32%
CN(CCCNC(=O)Cn1cccc1C(=O)c1ccccc1)C1CCCCC1 | / | -5 | -13 | ? | 8% | -16%
NC(=O)C(c1ccc(Br)cc1)c1ccc(C(=O)c2ccccc2)cc1 (stereo unspecified) | -2% | 23* | -7 | 5% | -2% | -1%
CS/C(N)=N/N=C/c1cc(Br)cc(Br)c1O | -1% | 17* | 65* | ? | -6% | ?
Cc1cccc(NC(=O)CCc2ccc(C)o2)c1 | -12% | 18* | 46 | ? | -2% | 16%
